# Screens: PubChem BioAssay, several laboratories
# Sampled rows, rich in hits. Any-hit rate of the full collection: about 1.8%.
# Rtt109 HAT inh = blocks Candida albicans Rtt109/Vps75 acetyltransferase activity; purified Rtt109/Vps75, ThioGlo CoA-SH fluorescence, 4 h; 330,000 tested, 0.16% active; Q5AAJ8; inhibition, % at 34.9 µM;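 active = inhibition of at least 50% in every replicate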
# TLR4 MyD88 comp = inhibitors of human TLR4-MyD88 binding; O00206+Q99836; HeLa CL3-4 TLR4/MyD88 BLA complementation, FRET ratio; inhibition, % at 8.4 µM; 200,000 tested, 0.18% active; AID 861; in the data active = inhibition above about 25%;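 note: 0% = vehicle and 100% = reference inhibitor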
# LANA-H2B inh = blocks KSHV LANA binding to histone H2A/H2B. inhibition, % (test concentration not listed). Q9QR71. 320,000 tested, 0.6% active. cell-free LANA-H2A/H2B peptide, fluorescence polarization; in the data active = inhibition mostly above about 10%, no sharp cut-off; inactive = mostly below about 6.7%
# TLR9-MyD88 inh = inhibitors of human TLR9-MyD88 binding; Q9NR96+Q99836; CHO BLA complementation TLR9-MyD88, CCF4 FRET ratio; inhibition, % at 4.98 µM; 340,000 tested, 0.21% active;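 active = inhibition above the mean over all tested compounds plus 3 SD, cut at about 21% in these data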;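 note: 0% = DMSO only wells and 100% = clavulanate BLA inhibitor control wells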
# Target sequence (Q99836 whole entry, looked up): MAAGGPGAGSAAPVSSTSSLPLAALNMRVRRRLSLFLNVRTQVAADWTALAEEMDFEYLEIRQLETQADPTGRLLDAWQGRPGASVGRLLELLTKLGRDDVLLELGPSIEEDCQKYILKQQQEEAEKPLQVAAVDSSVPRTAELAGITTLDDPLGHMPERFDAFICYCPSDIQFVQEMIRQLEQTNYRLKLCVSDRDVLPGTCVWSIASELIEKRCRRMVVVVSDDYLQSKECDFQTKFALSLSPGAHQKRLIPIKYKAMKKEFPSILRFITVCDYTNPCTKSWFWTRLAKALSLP
# Target sequence (Q9NR96 whole entry, looked up): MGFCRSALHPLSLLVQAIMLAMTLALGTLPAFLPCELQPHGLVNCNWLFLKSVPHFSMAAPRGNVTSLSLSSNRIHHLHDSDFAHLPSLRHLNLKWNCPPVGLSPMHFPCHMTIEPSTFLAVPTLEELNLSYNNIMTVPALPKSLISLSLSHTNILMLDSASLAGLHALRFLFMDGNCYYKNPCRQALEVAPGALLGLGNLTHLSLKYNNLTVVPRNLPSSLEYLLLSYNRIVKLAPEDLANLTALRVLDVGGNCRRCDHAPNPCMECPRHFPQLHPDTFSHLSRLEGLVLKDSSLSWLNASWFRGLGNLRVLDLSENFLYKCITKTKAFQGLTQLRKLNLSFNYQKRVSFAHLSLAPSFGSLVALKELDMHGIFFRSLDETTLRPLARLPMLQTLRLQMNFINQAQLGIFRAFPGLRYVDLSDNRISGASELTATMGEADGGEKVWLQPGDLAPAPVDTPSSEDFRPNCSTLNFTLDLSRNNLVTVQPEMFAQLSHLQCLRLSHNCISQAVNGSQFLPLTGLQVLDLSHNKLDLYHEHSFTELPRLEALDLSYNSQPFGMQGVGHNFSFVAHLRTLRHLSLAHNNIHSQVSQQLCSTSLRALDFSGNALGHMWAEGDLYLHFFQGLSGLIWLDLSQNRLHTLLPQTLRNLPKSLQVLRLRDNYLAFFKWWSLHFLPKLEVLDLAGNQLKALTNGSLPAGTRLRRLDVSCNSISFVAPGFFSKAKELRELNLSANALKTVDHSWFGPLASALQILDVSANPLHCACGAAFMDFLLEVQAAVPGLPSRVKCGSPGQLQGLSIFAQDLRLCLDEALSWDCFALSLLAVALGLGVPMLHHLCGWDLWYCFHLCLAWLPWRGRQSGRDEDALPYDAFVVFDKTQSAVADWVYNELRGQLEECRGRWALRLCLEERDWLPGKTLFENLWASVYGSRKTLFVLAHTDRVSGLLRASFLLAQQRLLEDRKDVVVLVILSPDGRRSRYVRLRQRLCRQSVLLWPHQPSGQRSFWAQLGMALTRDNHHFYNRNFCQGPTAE
# HTR2A ag = mouse HTR2A agonism via beta-arrestin recruitment; activation, % at 7.6 µM; P35363; 360,000 tested, 0.66% active; CHO-K1 mHTR2A beta-arrestin complementation, luminescence; percent of 30 µM serotonin response;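 active = activation above a run cutoff, the mean activation of all tested compounds plus 3 SD, cut at about 14% in these data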;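 note: 0% = plate median of compound wells and 100% = 30 µM serotonin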
# NOD2 RIPK2 PPI = NOD2-RIPK2 protein interaction inhibition | inhibition, % at 4.98 µM | O43353 | CHO BLA complementation NOD2-RIPK2, CCF4 ratio | 360,000 tested, 0.38% active | AID 624267; in the data active = inhibition above about 21%;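 note: 0% = vehicle only and 100% = reference blocker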
# Starred values were filed as active, the others as inactive; nt = no result shown; + = active, no number; ! = not confirmed by another sample.
SMILES,Rtt109 HAT inh,TLR4 MyD88 comp,LANA-H2B inh,TLR9-MyD88 inh,HTR2A ag,NOD2 RIPK2 PPI
CCOC(=O)C1CCN(C(=O)c2cc3c(-c4ccc(OC)c(OC)c4)nn(C)c3s2)CC1,-3.2,8.7,-2.6,12.6,1.7,-10.9
O=C(CC1SC(N2CCOCC2)=NC1=O)Nc1cccc(C(F)(F)F)c1 (stereo unspecified),-24.6,nt,-3.7,0.0,-11.5,1.1
CC1CCCCC1NC(=O)Cn1cc([N+](=O)[O-])ccc1=O (stereo unspecified),5.0,nt,14.9*,11.6,-3.0,-1.0
CC[C@H](NC(=O)CC[C@H]1O[C@@H](n2cnc3c(NC(=O)c4ccccc4)ncnc32)[C@H](O)[C@@H]1O)c1ccccc1,nt,nt,nt,nt,5.0,-0.5
CCCN(CC(=O)Nc1ccccc1OC)C(=O)c1cc(-c2ccccc2)nn1-c1ccccc1,-2.2,nt,48.7*,-1.7,-7.7,-8.8
O=C(NC(=S)NCc1ccccc1)C1CC1,9.4,-2.6,16.1*,nt,-5.3,-9.2
Cc1oc2c(C)c3oc(=O)c(CCC(=O)N4C[C@H]5C[C@@H](C4)c4cccc(=O)n4C5)c(C)c3cc2c1C,-4.2,nt,35.1*,5.3,1.0,4.2
CC(=O)c1ccccc1OC(=O)c1ccc([N+](=O)[O-])o1,57.7*,nt,-1.5,3.3,5.1,-8.3
CN(Cc1ccccc1F)c1cc2c(c3c1ccn3C)C1CCC2C1 (stereo unspecified),nt,nt,nt,nt,1.6,-11.2
COc1ccc(/C=C2\CCC(C3CCCC3)C2=O)cc1 (stereo unspecified),0.1,nt,3.6,5.3,-0.1,-11.3
COc1ccc(OC)c(Nc2nc(=O)c3cccnc3s2)c1,112.3*,-5.0,nt,10.1,-1.7,2.3
Cc1c(NC(=O)Nc2ccc(C#N)cc2)c(=O)n(-c2ccccc2)n1C,-6.4,nt,0.5,-5.6,-1.4,-4.8
COc1ccc(-c2ccc(C(=O)NCc3ccco3)c3occc23)c(C)c1,nt,nt,nt,nt,-10.7,6.6
CCc1ccccc1NC(=O)CN1CCN(C(=O)CNC(=O)c2ccccc2F)CC1,-4.1,nt,+,3.5,-4.4,6.4
Cn1ccnc1C(=O)C1CCCN(Cc2cn[nH]c2-c2ccc(-c3ccccc3)cc2)C1 (stereo unspecified),14.8,-6.2,18.0*,-4.0,-6.6,-4.4
Cc1c(NC(=O)CN2C(=O)c3cccc4cccc2c34)c(=O)n(-c2ccccc2)n1C,nt,-5.9,18.2*,8.1,9.0,-0.2
COc1cc(CC(=O)NC2CCCc3ccccc32)cc(OC)c1OC (stereo unspecified),1.1,nt,2.5,6.1,2.9,92.1*
O=C(CCN1Cc2ccccc2C1)c1ccc2c(c1)OCCO2,100.0*,-3.2,-0.3,3.7,7.6,-6.6
Cc1ccc(C)c2sc(NC(=O)c3ccc(N4C(=O)CCC4=O)cc3)nc12,3.1,-2.5,1.6,4.1,6.6,-4.8
CC(C)(CO)NS(=O)(=O)c1ccc2c(c1)Cc1cc(S(=O)(=O)NC(C)(C)CO)ccc1-2,-9.1,nt,3.0,0.2,6.8,-5.7
CCCCC1(C)OC(=O)C(=Cc2ccc(N(C)C)cc2)C(=O)O1 (stereo unspecified),-2.8,-3.5,-0.7,-9.0,19.8*,-4.0
COc1ccccc1N1CCN(C(=O)CSc2nc3ccccc3o2)CC1,36.1,2.0,-5.6,-6.5,3.5,-1.5
CCN(c1cccc(C)c1)S(=O)(=O)c1ccc2c(c1)N(C(C)=O)CCS2,11.7,nt,nt,-20.6,-4.9,-1.2
O=C(O)c1ccccc1C(=O)N1CCN(S(=O)(=O)c2cccc(C(F)(F)F)c2)CC1,-9.0,nt,43.3*,5.0,7.2,-20.4
CN1CCN(c2nc3c(c(=O)[nH]c(=O)n3C)n2Cc2ccc(Cl)cc2)CC1,66.6*,nt,-5.6,0.1,1.1,1.0
SMILES,Rtt109 HAT inh,TLR4 MyD88 comp,LANA-H2B inh,TLR9-MyD88 inh,HTR2A ag,NOD2 RIPK2 PPI
Cc1nc(C2CC(=O)OC23CCCCC3)cs1 (stereo unspecified),7.7,-3.3,-5.5*,7.1,1.2,2.9
O=C1NC[C@@H](CCCCN2C[C@H](Cc3ccc(O)cc3)N(CCc3ccccc3)C(=O)C2=O)N(CCc2ccc(O)cc2)C1=O,nt,nt,nt,nt,-2.7,-0.8
O=c1cnn([C@@H]2O[C@H](CO)[C@@H](O)[C@H]2O)c(=O)[nH]1,5.7,9.7,-3.1,-15.0,21.8*,0.5
Cn1c(=O)c2c(nc(NC3CCCCC3)n2Cc2ccccc2)n(C)c1=O,2.6,-12.9,1.0,-0.4,0.7,-11.9
O=C1/C(=C/C=C/c2ccccc2)Oc2c1ccc(O)c2CN1CCN(CCO)CC1,-10.9,nt,-5.6,9.7,0.0,5.6
Cc1csc(NC(=O)CCCc2cccs2)n1,-2.3,-13.4,181.0*,-6.8,-0.2,-0.2
OC(c1ccccc1)(c1nc(-c2cc(F)cc(F)c2)cs1)C(F)(F)F (stereo unspecified),nt,nt,nt,nt,-1.4,2.6
COc1ccccc1NC(=O)CSc1c2c(nc3ccccc13)CCC2,-11.4,-2.3,-1.1,-13.6,-0.9,2.2
Cn1c(=O)c2nc(NCc3ccccc3)cnc2n(C)c1=O,-210.0,23.8,-2.5,1.7,-0.3,16.5
Cc1cc(C)cc(OCC(=O)Nc2ccccc2N2CCCCC2)c1,-6.5,2.9,4.5,-1.5,-1.6,-8.1
O=C(c1ccc(O)cc1)c1ccc(O)cc1O,1.9,nt,12.3*,-1.4,-4.2,-1.1
C#CCOCCOCCOCCNc1nc(N2CCN(C(=O)CCCCCCCCCCNC(=O)[C@@H](CCSC)n3cc(CCO)nn3)CC2)nc(N2CCN(C(=O)CCCCCCCCCCNC(=O)[C@H]([C@@H](C)CC)n3cc(CCCCN=C(N)N)nn3)CC2)n1,-3.0,nt,-6.8,1.0,-5.7,30.1*
O=C(NCCCN1CCCC1)Nc1cccc2ccccc12,-5.4,-1.6,14.4*,-5.6,-4.0,-8.9
Cc1cccc(OCC(=O)Nc2nnc(S(=O)(=O)N3CCCCCC3)s2)c1,2.9,nt,-4.5,-0.6,3.9,6.6
COc1cccc(C(=O)NNC(=O)CCC(=O)O)c1,54.1*,nt,-1.2,2.1,2.6,-5.3
CCc1nc2c(OCc3ccc(Cl)cc3)cccn2c1N(C)C(=O)c1ccc2c(c1)OCO2,nt,nt,nt,nt,-2.7,10.7
C#CCOCCOCCOCCNc1nc(N2CCN(C(=O)CCCCCCCCCCNC(=O)[C@H](CCCCN)n3cc(CCO)nn3)CC2)nc(N2CCN(C(=O)CCCCCCCCCCNC(=O)[C@H](CCCN=C(N)N)n3cc(C[C@@H](C)CC)nn3)CC2)n1,2.2,nt,-41.6,21.5*,-10.2,20.4
C#CCOCCOCCOCCNc1nc(N2CCN(C(=O)C([C@@H](C)O)n3cc([C@@H](N)CCCCN)nn3)CC2)nc(N2CCN(C(=O)C([C@@H](C)O)n3cc([C@@H](N)CCCCN)nn3)CC2)n1 (stereo partly specified),73.3*,nt,-7.3,1.9,-4.7,-17.6
Cc1c(C(=O)N2CCC[C@H]2CO)oc2c(F)cccc12,56.7*,nt,-0.2,-1.2,4.1,1.5
Cc1cc2oc(C(=O)Nc3c(C)n(C)n(-c4ccccc4)c3=O)c(C)c2cc1C,0.2,7.8,-9.0,-5.6,1.4,1.3
